# In PubChem BioAssay:
# Active and inactive are the calls of the source.
# Key:
# [1] = test system: Human papillomavirus type 1a protein E7 (residues 44-93); test: HPV1a E7 fragment binders on microarrays, primary screen, biochemical, small-molecule microarray, residues 44-93, 635 nm fluorescence (AID 1108); settings: small-molecule microarray binding, fluorescence 635 nm; higher = more signal;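 also: E7 fragment applied at 1 µg/mL in TBST for 1 h at 4 C; score combines spot fluorescence with its signal to noise ratio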
# [2] = modulators of HCV replicon luciferase signal, primary screen, HCV replication inhibitor project, Huh7 cells, luciferase reporter (AID 1109); settings: 48 h, higher = more signal;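 also: huh7 hepatoma cells harbouring a luciferase neomycin HCV replicon reporter; luciferase luminescence as measure of HCV replicon replication; test concentration not given here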
# [3] = target: Left-right determination factor 2 (Homo sapiens) (UniProt O00292); test: LEFTY2 binders on small-molecule microarrays, primary screen, biochemical, small-molecule microarray, 635 nm fluorescence scan (AID 1110); settings: LEFTY2 binding, higher = more signal
# Left-right determination factor 2 (Homo sapiens), sequence (O00292 whole entry, looked up): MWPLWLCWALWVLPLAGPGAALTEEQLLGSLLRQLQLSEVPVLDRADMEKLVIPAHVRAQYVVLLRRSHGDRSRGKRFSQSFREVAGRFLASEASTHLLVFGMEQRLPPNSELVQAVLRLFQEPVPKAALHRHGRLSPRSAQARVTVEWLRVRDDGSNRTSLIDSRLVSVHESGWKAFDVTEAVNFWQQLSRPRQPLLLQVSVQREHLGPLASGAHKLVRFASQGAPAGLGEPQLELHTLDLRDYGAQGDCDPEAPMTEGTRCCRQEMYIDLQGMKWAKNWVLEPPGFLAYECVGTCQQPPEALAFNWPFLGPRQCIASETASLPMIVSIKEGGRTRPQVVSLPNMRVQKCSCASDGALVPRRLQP
# [4] = target: Calmodulin-1 (Homo sapiens) (UniProt P0DP23); test: CALM1 binders on microarrays, EGTA buffer, profiling panel, biochemical, small-molecule microarray, Cy5-labelled CALM1 (AID 1111); settings: Cy5-CALM1 binding fluorescence, higher = more signal;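 also: labelled calmodulin applied in Tris saline Tween buffer holding calcium plus EGTA and DTT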
# [5] = target: Calmodulin-1 (Homo sapiens) (UniProt P0DP23); test: calcium-bound CALM1 binders on microarrays, profiling panel, artefact control for SMM control-protein annotation, biochemical, small-molecule microarray, Cy5-labelled CALM1, plus calcium (AID 1112); settings: Cy5-CALM1 binding fluorescence, higher = more signal;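 also: score merges spot fluorescence with signal to noise from triplicate slides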
# [6] = small-molecule microarray binders of probe aWnt5a, primary screen, biochemical, biotinylated probe, 635/667 nm fluorescence (AID 1113); settings: higher = more signal;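 also: score merges 667 nm fluorescence intensity with signal-to-noise per printed feature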
# [7] = small-molecule microarray binders of probe aShh, primary screen, biochemical, biotinylated probe, 635/667 nm fluorescence (AID 1114); settings: higher = more signal;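 also: probe is biotin-labelled aShh protein from a stem cell growth factor screen; measures binding of labelled protein to compounds printed on the slide; score merges feature fluorescence at 667 nm with signal-to-noise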
# [8] = small-molecule microarray binders of probe aNog, primary screen, biochemical, biotinylated probe, 635/667 nm fluorescence (AID 1115); settings: higher = more signal;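 also: probe is biotinylated aNog protein used at 0.15 µg/mL for 1 h at 4 C; z-score combines 667 nm fluorescence of each spot with its signal to noise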
# [9] = target: Torsin-1A-interacting protein 1 (Homo sapiens) (UniProt Q5JTV8); test: LAP1 binders from COS7 cell lysate, primary screen, small-molecule microarray, 635/667 nm fluorescence (AID 1116); settings: COS7-hLAP1 lysate binding, 635 nm fluorescence, higher = more signal
# Torsin-1A-interacting protein 1 (Homo sapiens), sequence (Q5JTV8 whole entry, looked up): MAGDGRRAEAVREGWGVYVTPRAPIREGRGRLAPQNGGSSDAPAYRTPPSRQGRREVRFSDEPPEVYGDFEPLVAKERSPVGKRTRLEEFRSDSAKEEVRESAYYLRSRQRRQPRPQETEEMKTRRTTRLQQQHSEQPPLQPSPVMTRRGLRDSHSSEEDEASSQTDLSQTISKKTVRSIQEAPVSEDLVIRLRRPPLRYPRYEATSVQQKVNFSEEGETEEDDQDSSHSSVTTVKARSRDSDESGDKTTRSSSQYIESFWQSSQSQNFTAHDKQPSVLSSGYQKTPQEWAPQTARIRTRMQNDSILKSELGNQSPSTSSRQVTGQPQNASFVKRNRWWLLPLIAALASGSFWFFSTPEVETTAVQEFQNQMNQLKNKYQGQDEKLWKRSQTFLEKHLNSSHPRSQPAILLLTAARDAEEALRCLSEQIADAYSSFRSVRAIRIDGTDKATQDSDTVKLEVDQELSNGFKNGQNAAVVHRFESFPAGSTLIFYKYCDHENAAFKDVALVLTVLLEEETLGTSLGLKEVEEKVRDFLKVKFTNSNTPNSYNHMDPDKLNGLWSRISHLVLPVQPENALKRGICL
# [10] = target: Alpha-bungarotoxin (Bungarus multicinctus) (UniProt P60615); test: alpha-bungarotoxin binders on microarray, profiling panel, artefact control for SMM control protein annotation, biochemical, small-molecule microarray, Alexa647 label, 635/667 nm fluorescence (AID 1117); settings: alpha-BTX-A647 binding fluorescence, higher = more signal
# Alpha-bungarotoxin (Bungarus multicinctus), sequence (P60615 whole entry, looked up): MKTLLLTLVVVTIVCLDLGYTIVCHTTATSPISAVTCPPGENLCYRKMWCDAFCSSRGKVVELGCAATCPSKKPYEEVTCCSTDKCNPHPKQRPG
# Albumin (Bos taurus) = Albumin (Bos taurus) (UniProt P02769); test: bovine serum albumin binders on microarray, profiling panel, artefact control for SMM control protein annotation, biochemical, small-molecule microarray, Alexa647 label, 635/667 nm fluorescence (AID 1118); settings: BSA-A647 binding, fluorescence 635 nm, higher = more signal;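 also: score merges 667 nm emission intensity and signal-to-noise per printed compound spot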
# Albumin (Bos taurus), sequence (P02769 whole entry, looked up): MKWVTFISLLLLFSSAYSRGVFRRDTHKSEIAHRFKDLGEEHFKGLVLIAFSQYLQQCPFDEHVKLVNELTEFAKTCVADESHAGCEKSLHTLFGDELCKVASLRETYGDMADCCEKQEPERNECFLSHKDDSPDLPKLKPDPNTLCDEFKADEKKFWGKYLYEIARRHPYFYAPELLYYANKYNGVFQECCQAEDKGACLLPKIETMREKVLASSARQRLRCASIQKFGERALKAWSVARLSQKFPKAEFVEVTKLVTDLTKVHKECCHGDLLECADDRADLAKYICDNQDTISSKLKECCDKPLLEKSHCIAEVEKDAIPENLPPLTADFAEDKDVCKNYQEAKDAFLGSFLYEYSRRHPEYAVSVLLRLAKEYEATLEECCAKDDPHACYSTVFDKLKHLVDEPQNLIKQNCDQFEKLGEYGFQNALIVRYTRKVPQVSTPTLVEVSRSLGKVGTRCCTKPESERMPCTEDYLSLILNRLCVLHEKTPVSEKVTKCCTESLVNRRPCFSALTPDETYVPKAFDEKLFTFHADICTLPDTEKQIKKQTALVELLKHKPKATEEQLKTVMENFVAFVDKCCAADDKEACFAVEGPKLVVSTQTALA
# [11] = small-molecule microarray binders of probe aXIP, primary screen, biochemical, NeuroSMM set, 635/667 nm fluorescence (AID 1119); settings: higher = more signal, called active from +8 up or from −8 down;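 also: probe is the protein aXip251-270 applied at 1 µg/mL to compound-printed slides; binding of probe to printed compounds measured as 667 nm fluorescence plus signal to noise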
# [12] = small-molecule binders of probe aNOTCH3, primary screen, biochemical, small-molecule microarray, 635/667 nm fluorescence (AID 1120); settings: higher = more signal;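 also: probe is a biotin-tagged antibody raised against NOTCH3 rather than NOTCH3 protein; score merges spot fluorescence near 667 nm with spot signal to noise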
# [13] = small-molecule binders of probe aNOTCH2, primary screen, biochemical, small-molecule microarray, 635/667 nm fluorescence (AID 1121); settings: higher = more signal;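 also: score merges feature fluorescence read at 667 nm with its signal to noise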
# [14] = target: Carbonic anhydrase 2 (Homo sapiens) (UniProt P00918); test: CAII small-molecule binders, profiling panel, biochemical, small-molecule microarray, Alexa647-labelled CAII (AID 1122); settings: CAII-A647 binding fluorescence, higher = more signal
# [15] = COS7 lysate on small-molecule microarray, probe aHis, 635 nm (AID 1123); settings: COS7 cell lysate, fluorescence, higher = more signal;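 also: z-score combines 667nm fluorescence intensity with signal-to-noise per printed compound spot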
# [16] = compound binding in COS7 lysate, probe aLAP1, primary screen, cell lysate, small-molecule microarray (AID 1124); settings: probe aLAP1, fluorescence, higher = more signal;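 also: lysate comes from COS7 cells expressing LAP1 and is applied at 0.3 µg/mL; score merges spot fluorescence near 667 nm with signal-to-noise over triplicate slides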
# Sam68 (KHDRBS1) = test: Sam68 small-molecule binders, primary screen, biochemical, small-molecule microarray, 635 nm fluorescence (AID 1125); settings: small-molecule microarray binding, higher = more signal;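 also: score merges 667 nm channel intensity with signal to noise over triplicate slides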
# [17] = test system: Chordin-like protein 2 (CHRDL2); test: CHRDL2 small-molecule binders, primary screen, biochemical, small-molecule microarray, 635 nm fluorescence (AID 1126); settings: small-molecule microarray binding, fluorescence 635 nm; higher = more signal;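 also: printed compound slides probed with Chrdl2 protein at 4 µg/mL for 1 h at 4 C; score merges 667 nm emission intensity with signal to noise over three replicate slides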
# [18] = target: Concanavalin-A (Canavalia ensiformis) (UniProt P02866); test: ConA small-molecule binders, primary screen, artefact control for SMM control protein annotation, biochemical, small-molecule microarray, Alexa647 label, 635 nm (AID 1127); settings: ConA-A647 binding fluorescence, higher = more signal;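 also: z combines 667 nm emission intensity with signal-to-noise across three replicate slides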
# Concanavalin-A (Canavalia ensiformis), sequence (P02866 whole entry, looked up): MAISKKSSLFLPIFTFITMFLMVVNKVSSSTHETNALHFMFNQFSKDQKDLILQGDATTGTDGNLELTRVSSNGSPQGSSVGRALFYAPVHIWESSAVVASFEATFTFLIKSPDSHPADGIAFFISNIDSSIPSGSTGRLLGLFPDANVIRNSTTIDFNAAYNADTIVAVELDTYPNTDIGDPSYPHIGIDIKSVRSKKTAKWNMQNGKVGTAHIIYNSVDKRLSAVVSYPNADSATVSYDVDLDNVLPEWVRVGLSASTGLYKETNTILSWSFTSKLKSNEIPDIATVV
Compound,composite z-score [1],z-score [2],composite z-score [3],composite z-score [4],composite z-score [5],composite z-score [6],composite z-score [7],composite z-score [8],composite z-score [9],composite z-score [10],composite z-score (Albumin (Bos taurus)),composite Z-score [11],composite z-score [12],composite z-score [13],composite z-score [14],composite z-score [15],composite z-score [16],composite z-score (Sam68 (KHDRBS1)),composite z-score [17],composite z-score [18]
COc1ccc([Si](C)(C)[C@@H]2[C@@H](CCO)O[C@]3(C(=O)N(Cc4ccccc4)c4ccc(NC(=O)[C@H](C)O)cc43)[C@H]2C)cc1,1.35,-5.08,0.387,1.46,-0.153,0.0559,-0.0738,-0.0428,1.5,0.484,0.0962,-0.0289 (inactive),0.147,-0.106,0.377,1.2,0.515,1.29,0.448,1.14
CCOC(=O)C[C@H]1[C@H](OC(=O)c2ccccc2-c2ccccc2)[C@@H](NC(=O)c2ccc3ccccc3c2)c2cc(OCCCO)ccc2N1C(=O)c1ccccc1,0.461,-1.27,0.596,-0.09,-0.332,-0.0981,-0.291,0.0043,0.228,0.789,0.5,-0.0287 (inactive),0.138,-0.206,0.355,0.462,-0.0843,0.735,0.578,0.215
CCOC(=O)C[C@H]1[C@H](OC(=O)c2cc3ccccc3oc2=O)[C@@H](NC(=O)c2ccc3ccccc3n2)c2cc(OCCCO)ccc2N1C(=O)Cc1ccc(OC)cc1,1.23,-1.96,0.735,0.228,-0.653,0.0297,-0.0119,-0.0428,0.726,0.981,0.463,0.35 (inactive),0.127,-0.0878,0.356,0.219,-0.0863,1.22,0.368,1.05
O=C(C1N=C(c2ccc(OCCCO)cc2)N(c2ccccc2)O1)N1CCCCC1 (stereo not given),1.26,0.65,0.413,2,0.867,0.0454,-0.229,0.411,1.25,1.85,0.909,1.91 (inactive),0.304,0.116,0.718,2.31,0.936,1.29,0.165,1.2
CCN(CC)c1ccc(N2CC=CC34O[C@@H]5/C=C\CCCOC(=O)C5[C@H]3C(=O)N(C(C)CO)[C@@H]4C2=O)cc1 (stereo not given in full),-0.0836,-0.261,-0.469,-0.479,-0.619,-0.0405,0.297,0.0073,-0.421,1.04,0.288,-0.463 (inactive),-0.0647,-0.0862,0.732,0.121,0.248,0.11,0.259,-0.529
